Experimental data reported in ChEMBL document CHEMBL4513216, “Probing the Open Global Health Chemical Diversity Library for Multistage-Active Starting Points for Next-Generation Antimalarials” (ACS Infect Dis, 2020).
In all, about 69,000 compounds went through this assay and about 8,600 (12%) showed an effect of 50% or more. The sample holds strong results, similar compounds and a random draw of the others, so the mix is not that of the screen.

System: Plasmodium berghei
Assay: Screen against P. berghei liver stage (PbLuc), transformed with Luciferase, at 10uM
Type: functional, HepG2
Details: tested at 10 uM

Compound | INHIBITION [%]
CNc1ncc(CN(C)CCN2CCCCC2)cn1 | -61.5
Cn1ccnc1CN1CCC(Cc2ccccn2)CC1 | 38.2
CN(C)S(=O)(=O)N1C[C@@H]2C[C@H](C(=O)Nc3cccnc3)[C@H](C1)O2 | 43.9
CS(=O)(=O)N1CCOCC2(CCN(c3ccccn3)C2)C1 (stereo unspecified) | 5.96
CN(C)S(=O)(=O)N1C[C@H]2CC[C@@H](C1)N(C/C=C/c1ccc(F)cc1)C2 | 30.7
CC(C)=CCN1CC2(CCN(Cc3ncc[nH]3)CC2)CC1=O | 4.82
CCCn1cc(C(=O)NC2CCN(CC(=O)NC3CC3)CC2)c(C)n1 | 39.4
CCOC1CCN(C(=O)NCc2ccc(C(=O)N(C)C(C)C)cc2)CC1 | 27.6
COc1ccc(-c2noc(CN3CCCC3Cn3cccn3)n2)cc1 (stereo unspecified) | 29.7
Cn1cc(C(=O)N2CCOc3ccccc32)ccc1=O | 51.8
Cc1oncc1C(=O)N1CCC2(CC1)C(c1cnn(C)c1)CC(=O)N2C (stereo unspecified) | -15.5
O=C(c1ncccn1)N1C[C@@H]2CN(CC3CC3)CCO[C@@H]2C1 | 31.9
COc1ccccc1OCC(=O)NCC(C)(O)c1ccccc1 (stereo unspecified) | 9.79
CC(C)c1nc(C2CCCN2Cc2ccno2)no1 (stereo unspecified) | 17
Cc1cc(CN2CCC(c3cc(Cc4ccccc4)n[nH]3)CC2)[nH]n1 | 30.9
COCCNC(=O)N1CCN(C(=O)Cc2ccccc2F)CC1 | -63.6
COCCN1CCC2(CC1)COc1ccccc1S(=O)(=O)N(C)C2 | -4.32
CCC(C)(COc1ncccc1Cl)NCC(=O)NC1CCCCC1 (stereo unspecified) | 68.5
N#Cc1cnc2ccccc2c1N1CCN(CCC(=O)O)CC1 | 5.87
Cc1ncsc1C(=O)N1CC[C@@]2(O)CCN(C(=O)N3CCCC3)C[C@H]2C1 | 65.7
Cc1ccc(OC2(C(=O)O)CCN(C(=O)CCc3ccco3)CC2)cc1 | 31.4
CC(C)(C)c1cc(CNC(=O)c2cc(COc3ccccc3)[nH]n2)[nH]n1 | -47
CC(c1ccccc1Cl)N(C)Cc1nc2c(cnn2C)c(=O)[nH]1 (stereo unspecified) | 16.165
Fc1cnc(N2CCO[C@H]3CN(CC4CCOC4)C[C@H]32)nc1 (stereo partly specified) | 43.1
CC(C)N1CCCC(C(=O)N2CCN(c3nsc4ccccc34)CC2)C1 (stereo unspecified) | 58.5
COCCNc1ccc(CNC(=O)Nc2cn[nH]c2)cc1 | 6.14

Compound | INHIBITION [%]
Cc1c(CS(C)(=O)=O)cccc1NC(=O)CC1CCCC1 | -15.9
CCOC(=O)c1cnn(-c2cc(C)ccn2)c1N | -104
Cc1ncc(CN2CCC(n3cc(-c4ccc(F)cc4)nn3)CC2)cn1 | 53.8
Cn1nc2c(cc1=O)CN(Cc1nc3ccccc3c(=O)[nH]1)CC2 | 9.04
COc1cc(C(=O)NS(=O)(=O)c2cccc(C#N)c2)ccc1C | 14.4
CC(CNC(=O)N(C)Cc1ccco1)N1CCc2sccc2C1 (stereo unspecified) | 11.4
c1ccc(OCCN2CCC(n3cncn3)CC2)cc1 | 37.4
CN(Cc1ccccc1)C(=O)CS(=O)(=O)Cc1ccc(Cl)c(Cl)c1 | -35.7
COc1ccc(CN2C[C@@H]3COC[C@]3(CN(C)C)C2)cc1 | 20.5
FC(F)(F)C1CN(Cc2cccc(-c3ccccn3)c2)CCO1 (stereo unspecified) | 4.93
CCN(Cc1ccncc1)CC1(O)CCN(C(=O)c2cccc(C)c2)C1 (stereo unspecified) | -9.32
Cn1nc2c(cc1=O)CN(CCOc1ccccc1C#N)CC2 | 74.8
CC(=O)N(Cc1noc(C2CC2)n1)C1CCN(CC2CCOCC2)C1 (stereo unspecified) | 56.6
O=C(NCCCN1CCOCC1)c1ccn(COc2ccc(F)cc2)n1 | -41.2
CCN(C)c1ncnc2c1CCN(Cc1ccc(OC)cc1)CC2 | 34.1
N#CC1CCCN(c2ncnc3c2CCN(Cc2ccccc2)CC3)C1 (stereo unspecified) | 67.8
CC(C)N(CCS(C)(=O)=O)Cc1csc(-c2ccccc2F)n1 | 33.2
Cc1cc(N2CCN3CCCCC3C2)n2nc(C)c(C)c2n1 (stereo unspecified) | 16.8
CC(C)N1CCC2(CC1)C(=O)N(c1cccnc1)c1ccc(F)cc12 | 28.2
CCOC(=O)C1CCN(c2cc(C(=O)N3CCOCC3)nc(C)n2)CC1 | 62.9
Cc1cnc(C(=O)N2CCCC(Cn3cc(C4CC4)nn3)C2)cn1 (stereo unspecified) | -66.7
Cn1nc2c(cc1=O)CN(Cc1nc(N)c3ccccc3n1)CC2 | 57.7
Cc1ccc(CNC(=O)Cc2c(C)nc3c(c2C)c(=O)[nH]n3C)cc1 | 29.4
Cc1noc(C(C)C)c1C(=O)NCCCN1CCCC1 | 66.2
Cc1noc([C@@H]2C[C@H]3CN(Cc4ccc5c(c4)OCO5)C[C@H]3O2)n1 | 42.1
CCCn1cc(C(=O)N2CCCC(Cc3nccs3)C2)cn1 (stereo unspecified) | 17.4

Compound | INHIBITION [%]
NS(=O)(=O)CCNC(=O)c1ccc(-c2ccc(F)cc2)cc1F | -33.2
Cc1cnn(C2CCCN(C(=O)c3cc[nH]n3)C2)c1 (stereo unspecified) | 64.6
O=C1COc2ccc(Cl)cc2CN1CC1CC1 | -8.66
Fc1ccccc1CC1CCN(Cc2cscn2)CC1 | 82.4
Cc1ccc(S(=O)(=O)NCCCN2CCC(O)CC2)c(F)c1 | 41.4
CC(O)CNC(=O)NCc1ccc(N2CCNC(=O)C2)cc1 (stereo unspecified) | 39.5
c1ccc(CCN2CCCC2c2cccc(Nc3nccs3)n2)cc1 (stereo unspecified) | 69.2
CS(=O)(=O)CCN(CCc1cccc(F)c1)C1CC1 | 30.9
Cc1nc(CN(C)Cc2cc3c(cc2OC(F)F)OCO3)oc1C | 11.3
CC(SCc1cc(Br)cc2cccnc12)C(N)=O (stereo unspecified) | 58.1
CCOc1cc(F)ccc1NC(=O)N(C)Cc1cnn(C)c1 | 4.71
CSCC(=O)N1CCCC(CO)(CC2CC2)C1 (stereo unspecified) | 41.2
CC(O)CN1CCN(C(=O)c2cc3ccccc3n2C)CC1 (stereo unspecified) | 66.8
COc1ccc(Cl)cc1CS(=O)(=O)Cc1nc(C)no1 | 60.4
Cc1ccc(NC2CCN(C(=O)c3ccc(Cl)o3)CC2)nn1 | -33.5
O=C1CCC2(CCC(NC(=O)NCc3ccccc3)CC2)N1 (stereo unspecified) | -46.7
CCC1=N[C@@]2(CC[C@@H]3CN(CC(=O)N(C)C)C[C@@H]32)C(=O)N1CC1CC1 | -3.95
Cc1nc(Cc2ccc(F)cc2)cc(C2COCCN2)n1 (stereo unspecified) | 35.305
CCn1cc(CN2CCCN(C(=O)C3(C#N)CCCCC3)CC2)cn1 | 45.2
COCCCC(=O)N(CCC(=O)O)Cc1ccc(F)c(F)c1 | 23.1
CCC(CO)N(Cc1cccs1)C(=O)CSC (stereo unspecified) | -36.3
NC(=O)CSc1nnc2n1N=CN(c1ccccc1F)C2 | -14.9
CCc1ccc2nc(NCC(O)CO)cc(C)c2c1 (stereo unspecified) | 50.7
CC(C)(Oc1ccc(C(N)=O)cc1)C(=O)N(CCC#N)CC1CCCO1 (stereo unspecified) | 28.3
Cc1c[nH]c(CN2CCC3(CCCN(Cc4ccc(F)c(F)c4)C3)C2)n1 (stereo unspecified) | 42.2
CCn1cc2c(n1)CN(Cc1nccs1)CC2COCC1CC1 (stereo unspecified) | 71.1

Compound | INHIBITION [%]
COc1c(C2CCCN2Cc2nccn2C)c(C)nn1C (stereo unspecified) | 22.8
CC(C)C[C@H](N)COc1cccc(F)c1Oc1ccccc1 | 48
COc1c(C2CCCN2CC(=O)Nc2cc(C)nn2C)c(C)nn1C (stereo unspecified) | 23.5
COC(=O)CSCc1nc(-c2ccc(Cl)cc2)no1 | 48.8
CN(Cc1ccsc1)C(=O)c1nc(N2CCCCC2)ncc1Cl | 26.7
COc1ccc(NC(=O)CSc2nncn2-n2cccc2)c(OC)c1 | 31.6
CNc1ccnc(N2C[C@@H](C)[C@](O)(C3CC3)C2)n1 | 39.9
Cc1cccnc1NCCNC(=O)c1cnc(-c2ccccn2)nc1O | 92.1
Fc1ccc(OCCCNC2=NCCCN2)cc1 | 35.4
O=S(=O)(c1ccccc1)N1CCC[C@]2(C[C@H](OCC3CC3)CO2)C1 | 19.4
NC(=O)CSCC(=O)NC1(c2cccc(Cl)c2)CC1 | 38.6
O=C(O)C1(n2ccc(-c3ccco3)n2)CCN(Cc2ccccn2)CC1 | 4.1
CCOc1ccc(CN2CCN(CCOC)[C@@H]3CS(=O)(=O)C[C@@H]32)cc1 | 45.8
c1cnn(C2CN(c3nc(-c4ccncc4)nc4c3CCC4)C2)c1 | 53.6
CCNC(=O)C1(Cc2ccc(-c3ccccc3)cc2)CCCNC1 (stereo unspecified) | -0.232
Cc1cc(NC(=O)NCC2(O)CCCC2)ccn1 | 32.3
O=c1[nH]c(N2CC(O)C2)nc2c1cnn2-c1ccccc1 | 17.1
CC1=CC(C)(C)N(CN2C(=O)c3ccccc3C2=O)c2ccc(C)cc21 | 67.4
COCCn1cc2c(n1)C(CNCc1nccs1)OCC2 (stereo unspecified) | 26.3
c1cc(CNCc2ccnc(N3CCCC3)c2)c2c(c1)OCCO2 | 44.4
CNC(=O)C1CCC2(CCN(c3nncs3)CC2)CO1 (stereo unspecified) | 61.9
CCc1cc(CN(C)C(=O)CN2CC(c3ccccc3)CC2=O)on1 (stereo unspecified) | 9.91
COc1cccc(N2CCC(CNC(=O)NCc3ccco3)C2)c1 (stereo unspecified) | -51
